# Data as given in PubChem BioAssay (NCI).
# This is part of a sample that, as a whole, favours compounds with a hit. Of some 83,000 tested, about 20% had one in any assay.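 Compound tested at a single concentration for 48 hours in 96-well plates; a percent growth value below 10 was scored as active.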 Unmarked numbers belong to inactive results. Activity calls are given as the source filed them.
# Assays:
# Test in all cases: NCI-60 one-dose screen, 48 h (100 = growth as untreated, 0 = no growth, -100 = all killed)
# K-562 leukemia = conditions: 10 µM
# MALME-3M melanoma = conditions: 10 µM
# RXF 393 renal = conditions: 10 µM
# SF-268 CNS = conditions: 10 µM
# SF-295 CNS = conditions: 10 µM
# SF-539 CNS = conditions: 10 µM
# UACC-257 melanoma = conditions: 10 µM
# M14 melanoma = conditions: 10 µM
# HT29 colon = conditions: 10 µM
# SNB-75 CNS = conditions: 10 µM
# SNB-19 CNS = conditions: 10 µM
# U251 CNS = conditions: 10 µM
# PC-3 prostate = conditions: 10 µM
# SK-MEL-5 melanoma = conditions: 10 µM
# UACC-62 melanoma = conditions: 10 µM unless noted
# LOX IMVI melanoma = conditions: 10 µM
# SK-MEL-28 melanoma = conditions: 10 µM
# DU-145 prostate = conditions: 10 µM
# MDA-MB-231 breast = conditions: 10 µM
# HCT-15 colon = conditions: 10 µM
SMILES,growth (K-562 leukemia) [%],growth (MALME-3M melanoma) [%],growth (RXF 393 renal) [%],growth (SF-268 CNS) [%],growth (SF-295 CNS),growth (SF-539 CNS) [%],growth (UACC-257 melanoma) [%],growth (M14 melanoma),growth (HT29 colon),growth (SNB-75 CNS) [%],growth (SNB-19 CNS) [%],growth (U251 CNS) [%],growth (PC-3 prostate) [%],growth (SK-MEL-5 melanoma),growth (UACC-62 melanoma) [%],growth (LOX IMVI melanoma) [%],growth (SK-MEL-28 melanoma) [%],growth (DU-145 prostate),growth (MDA-MB-231 breast) [%],growth (HCT-15 colon) [%]
CCOC(=O)C(C#N)Cc1ccccc1 (centres undefined),125,136,124,113,104%,114,117,108%,104%,99.1,100,112,90.2,117%,111,107,120,–,–,–
O=C(O)CNC(=O)c1ccccc1,–,–,–,–,–,–,–,–,–,–,–,96.6,–,–,–,–,–,–,–,–
CC1=CC(=O)c2ccccc2C1=O,–,–,–,119,109%,104,104,107%,112%,90.9,101,–,108,103%,100,96.5,116,113%,98.8,102
COC(=O)Nc1nc2ccc(C(=O)c3cccs3)cc2[nH]1,–,36.2,44.9,36.9,-9.66% (active),10.3,56,3.53% (active),2.02% (active),32.8,29.9,16.6,22.7,-21.1% (active),34.2,28.4,56.3,-1.55% (active),24,10.8
CN(C)c1ccc(CNC(C(=O)c2ccccc2)c2ccccc2)cc1 (centres undefined),94.8,94.2,–,96.9,98.1%,111,94.9,114%,82.6%,90.4,107,94.1,85.7,–,99.2,–,94.2,–,107,96.9
